# Data reported in the supplement of paper PMC10646978.
# ± gives the standard deviation.
# Assays:
# Conditions in all cases: modulator concentration 10 µM
# [1] = system: RAW-Dual (murine macrophage reporter line); assay: NF-kB reporter (SEAP) activity fold change vs agonist alone; higher = enhanced NF-kB activity
# Method in brief: (§1)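 In 384-well plates holding 50 000 RAW-Dual murine macrophage reporter cells per well, compound at 10 μM final was pre-incubated for 1 hour at 37 °C, after which a PRR agonist was added overnight. Supernatant SEAP read with QUANTI-Blue at 620 nm absorbance reported NF-κB, and Lucia luciferase read with QUANTI-Luc luminescence reported IRF. Fold change values come from dividing each reporter signal by the mean of agonist-only control wells on the same plate, averaged over replicate plates with propagated errors.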
# [2] = system: RAW-Dual (murine macrophage reporter line); assay: IRF reporter (Lucia luciferase) activity fold change vs agonist alone; higher = enhanced IRF activity
# Method in brief: as §1
# [3] = system: RAW-Dual (murine macrophage reporter line); assay: viability score (confluency relative to resting cells, overnight) (fraction); higher = more viable, active = viable (0.7 or more)
# Method in brief: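 In 384-well plates, RAW-Dual macrophages received compound at a final 10 μM overnight. Two confluency masks were then made with IncuCyte software from IncuCyte images of all imaged wells. The viability score is defined as confluency relative to resting cells. Passing the cutoff required both masks to lie above 70% of resting cells.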
# [4] = agonist: CpG ODN 1826 0.5 ug/mL
Compound,"NF-kB reporter [1, 4]",NF-kB reporter ([1]; agonist: LPS 0.1 ug/mL),NF-kB reporter ([1]; agonist: MPLA […]),IRF reporter ([2]; agonist: 3'3'-cGAMP 10 ug/mL),IRF reporter ([2]; agonist: LPS 0.1 ug/mL),IRF reporter ([2]; agonist: MPLA […]),viability score [3]
Cc1ccc(C(=O)c2cc(O)c(O)c([N+](=O)[O-])c2)cc1,0.889 ± 0.078,1.09 ± 0.056,1.07 ± 0.049,0.871 ± 0.048,0.917 ± 0.081,0.946 ± 0.075,0.995 (active)
O=C(Cc1ccc(F)cc1F)N1CCC(n2c(=O)[nH]c3ccccc3c2=O)CC1,1.01 ± 0.06,1.15 ± 0.088,0.997 ± 0.026,0.878 ± 0.033,1.07 ± 0.061,1.03 ± 0.12,1 (active)
CCCCOc1ccc(OCCCN2CCOCC2)cc1.Cl,1.2 ± 0.09,1.27 ± 0.16,1.25 ± 0.1,0.643 ± 0.054,0.852 ± 0.051,0.836 ± 0.071,0.981 (active)
Br.CCCc1cc(-c2nc(-c3ccc(C)cc3)cs2)ccn1,1.09 ± 0.18,1.24 ± 0.12,1.08 ± 0.15,1.04 ± 0.069,1.3 ± 0.22,1.65 ± 0.32,0.993 (active)
NCCCCC(=O)O.O=C1c2ccccc2C(=O)C1[N+](=O)[O-],0.788 ± 0.16,0.975 ± 0.076,0.843 ± 0.1,0.929 ± 0.025,1.13 ± 0.16,1.31 ± 0.13,1 (active)
COc1ccc(C=CC(=O)O)cc1OC,1.03 ± 0.077,1.1 ± 0.059,1 ± 0.022,1.03 ± 0.06,0.954 ± 0.078,0.973 ± 0.095,0.996 (active)
O=C(NN=Cc1cccc(Cl)c1Cl)c1cc(O)cc(O)c1,1.02 ± 0.084,0.918 ± 0.092,1.07 ± 0.1,0.934 ± 0.079,1.19 ± 0.22,1.3 ± 0.22,1.04 (active)
O=C1C(CCS(=O)c2ccccc2)C(=O)N(c2ccccc2)N1c1ccccc1 (stereo unspecified),0.833 ± 0.042,0.955 ± 0.076,0.954 ± 0.056,1.01 ± 0.068,1.22 ± 0.2,1.31 ± 0.44,1.02 (active)
Oc1ccccc1-c1cc(C(F)(F)F)on1,1.02 ± 0.08,0.982 ± 0.068,0.956 ± 0.096,0.349 ± 0.023,1.06 ± 0.066,1.12 ± 0.1,0.361 (inactive)
O=C(Cn1nc(S(=O)(=O)c2cccc(F)c2)ccc1=O)N1CCc2ccccc2C1,1.03 ± 0.097,1.07 ± 0.085,0.921 ± 0.053,1.02 ± 0.051,1.29 ± 0.1,1.14 ± 0.21,1 (active)
O=C(O)CCCNC(=O)c1cccc([N+](=O)[O-])c1,1.06 ± 0.14,1.11 ± 0.082,0.983 ± 0.036,0.986 ± 0.14,1.11 ± 0.11,1.05 ± 0.19,1 (active)
O=C(O)c1ccc(-n2nc(-c3ccccc3O)nc2-c2ccccc2O)cc1,0.749 ± 0.082,0.917 ± 0.1,1.11 ± 0.13,0.902 ± 0.042,1.31 ± 0.14,1.49 ± 0.15,0.988 (active)
CN1C(=N)NC(=O)C1=Cc1cc(Br)cc(Br)c1O,0.879 ± 0.099,0.898 ± 0.09,0.954 ± 0.04,0.96 ± 0.069,0.951 ± 0.046,1.01 ± 0.11,0.998 (active)
